The results in this text go back to PubChem BioAssay AID1851 (National Center for Advancing Translational Sciences (NCATS), 2009).

Among all 16,000 compounds or so, about 5,800 (36%) were called active. Roughly 23% stayed inconclusive and do not appear here. Some of the results follow. A number with no mark means an inactive call. Calls come from the whole dose curve; as a rule, active = well fitted curve in the direction sought with a large enough effect; inconclusive = small, poorly fitted or top-dose-only effect, or effect the other way; inactive = no such curve, though single readings can be large or run the other way.
% is set by controls: 0 for no effect and ±100 for the full control effect.

The target of the assay is Cytochrome P450 2C19 (Homo sapiens) (UniProt P33261). Briefly: Cytochrome panel assay with activity outcomes. The following applies: recombinant CYP, pro-luciferin dealkylation, luminescence, p450-cyp2c19; series mostly up to 57.1 µM; activity, negative = inhibition: at the top concentration.
Cytochrome P450 2C19 (Homo sapiens), sequence (P33261 whole entry, looked up): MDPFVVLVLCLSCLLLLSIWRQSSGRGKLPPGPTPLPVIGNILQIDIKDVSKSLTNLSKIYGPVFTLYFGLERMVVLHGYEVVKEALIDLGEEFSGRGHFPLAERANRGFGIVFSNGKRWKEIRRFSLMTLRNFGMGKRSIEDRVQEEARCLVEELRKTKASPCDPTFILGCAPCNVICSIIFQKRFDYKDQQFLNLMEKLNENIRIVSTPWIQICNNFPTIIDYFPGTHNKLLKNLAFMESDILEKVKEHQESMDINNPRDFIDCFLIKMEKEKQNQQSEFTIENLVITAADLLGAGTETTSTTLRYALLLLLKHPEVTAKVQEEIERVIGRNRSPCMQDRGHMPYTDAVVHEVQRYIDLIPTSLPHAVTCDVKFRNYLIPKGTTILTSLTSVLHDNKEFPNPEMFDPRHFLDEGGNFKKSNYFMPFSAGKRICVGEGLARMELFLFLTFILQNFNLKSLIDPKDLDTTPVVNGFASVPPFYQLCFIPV
On to `COc1ccc(C(=O)[C@H](Br)[C@H](Br)C(=O)O)cc1`, for which the “activity, negative = inhibition” value is -1.07% [at 11.4 µM] (inactive).
One may read the AC50 as the concentration at which the activity in the assay is half-maximal. Consider `CNc1csc(C)c(C)c1=O`, for which the AC50 was 28.2 µM (active).
With `Cc1ccc(CSc2nnc([C@@H]3CCCN3)o2)cc1`, the AC50 was 7.08 µM (active).
For `CCc1ccc(NC(=O)Cn2nc(C(F)(F)F)c3c2CCC3)cc1`, the AC50 was 7.94 µM (active).
Take `Cn1cccc1C(=O)N1CCC2(CC1)CCN(c1cccc(-c3ccccc3)c1)CC2`: the “activity, negative = inhibition” value was -39.8% (inactive).
Same read-out and setting: to `CC[N+](C)(C)c1cccc(O)c1` belongs 3.62% (inactive); to `C[C@H]1[C@H](C)OC(=O)C[C@H](O)C[C@H](O)C[C@H](O)CC[C@H](O)[C@H](O)CC(=O)C[C@H](O)[C@H](C(=O)O)[C@H](O)C[C@H](O[C@@H]2O[C@@H](C)[C@H](O)[C@@H](N)[C@@H]2O)C=CC=CC=CC=CCCC=CC=C[C@@](C)(O)[C@H]1O`, 33.3% [at 11.4 µM].
As to `CCOc1ccc(C2=Nn3c(nnc3-c3ccco3)SC2)cc1`, the AC50 is 3.16 µM (active).
As for `COCC(=O)N1CCC[C@@]2(CCN(C(=O)Nc3cccc(F)c3)C2)C1`, the “activity, negative = inhibition” value is 17.5% (inactive).
Same read-out and setting: to `Cc1cc(C)cc(Oc2nn[nH]n2)c1` belongs -23% (inactive).
For the molecule `Cn1cc(-c2nc3cnc(Oc4ccccc4)nc3n(Cc3cccs3)c2=O)c2ccccc21`, the “activity, negative = inhibition” value is -11% (inactive).
Same read-out and setting: to `O=C1NC(=O)C(c2ccccc2[N+](=O)[O-])=C1Nc1ccc(O)c(Cl)c1` belongs 1.11% (inactive); to `O=C(c1ccco1)N1CCC2(CC1)CN(C(c1ccccc1)c1ccccc1)C2`, -40.8% (inactive).
As for `O=C(c1ccncc1)N1CCC2(CCCN(Cc3ccccc3)C2)CC1`, the “activity, negative = inhibition” value is -1.19% (inactive).
For the molecule `CCC(=O)NC(=S)Nc1ccc(S(=O)(=O)NC(C)=O)cc1`, the “activity, negative = inhibition” value is -19.2% (inactive).
In the case of `OCCn1cnc2c(SCc3ccccc3)ncnc21`, the activity, negative = inhibition is 12.6% [at 11.4 µM].
The same measure, in the same setting: to `COc1ccc(C(C(=O)NC2CCCC2)N(C(=O)c2snc(-c3ccc(F)cc3)c2N)c2ccc(F)cc2)cc1` (stereo not drawn) belongs -24.1% (inactive).
On to `Nc1nc(-c2ccc3ccccc3c2)cc(-c2cc(-c3ccc4ccccc4c3)nc(N)n2)n1`, for which the activity, negative = inhibition is 10.1% [at 11.4 µM].
For `C/C(CCC(=O)OC[C@@H]1O[C@H](C#Cc2ccccc2)C=C[C@@H]1Oc1ccc(C)cc1)=N/OC[C@@H](C)[C@H](OCc1ccccc1)C(C)C`, the activity, negative = inhibition was -30.1% [at 11.4 µM].
Regarding `O=[N+]([O-])c1ccc(/C=N/N/C(=N/c2ccccn2)c2ccccn2)cc1`, the AC50 was 28.2 µM (active).
Turning to `O=C1[C@H]2[C@H]3[C@H](O)[C@H](O)C/C(=N/OC[C@@H](O)COCc4ccco4)[C@H]3CC[C@@H]2C(=O)N1Cc1ccc2c(c1)OCO2`, the activity, negative = inhibition was 4.07% [at 11.4 µM].
With `C[C@@H](C(=O)Nc1ccc2ccccc2c1)[C@@H]1C[C@@]1(C)[C@@H](NC(=O)OCc1ccccc1)c1ccccc1`, the AC50 is 3.16 µM (active).
On to `Cc1ccc(C(=O)N/N=C\c2cccn2C)cn1`, for which the “activity, negative = inhibition” value was 18.1% (inactive).
On to `Cc1cnc(NC(=O)CCCc2nc3ccccc3s2)s1`, for which the AC50 is 7.94 µM (active).
As for `COC(=O)[C@@H]1C[C@H]1[C@@H](NC(=O)Oc1ccc(F)cc1)c1ccccc1`, the AC50 was 10 µM (active).
Still for that read-out and setting: the figure for `COc1cccc(/C=N/NC(=O)c2cc(-c3cccn3C)n[nH]2)c1` is 15.8 µM (active); for `O=C(CSc1n[nH]c(-c2ccccc2O)n1)N1CCCc2ccccc21` it is 2.51 µM (active); for `Cc1ccccc1Cn1c(Cc2ccccc2)nc2ccccc21` it is 2 µM (active).
For `O=C(NCC(c1cccnc1)N1CCOCC1)Nc1ccccc1` (stereo not drawn), the AC50 was 17.8 µM (active).
Consider `COc1ccc(C(=O)c2ccccc2)cc1Br`, for which the half-maximal activity concentration (AC50) is 8.91 µM (active).
The same measure, in the same setting: the figure for `O=C(CCN1C(=O)S/C(=C\c2ccccc2)C1=O)Nc1ccc(S(=O)(=O)Nc2nccs2)cc1` is 5.01 µM (active).
`Cc1ccccc1NC(=O)C(C)c1cccc(C(=O)c2ccccc2)c1` (stereo not drawn): the half-maximal activity concentration (AC50) is 1.26 µM (active).
Same read-out and setting: to `Cc1c(Cl)cnc(NC(=O)COC(=O)CCS(=O)(=O)c2ccccc2)c1Cl` belongs 20 µM (active).
As for `Cn1cccc1C(=O)N1CCC2(CCN(Cc3nccs3)CC2)CC1`, the “activity, negative = inhibition” value was -0.0178% (inactive).
`CC#C[C@]1(O)CC[C@H]2[C@@H]3CCC4=CC(=O)CCC4=C3[C@H](c3ccc(N(C)C)cc3)C[C@@]21C`: the AC50 was 7.94 µM (active).
As for `CC(c1ccccc1C(O)c1ccccc1)N(C)C` (stereo not drawn), the “activity, negative = inhibition” value is -16.6% (inactive).
Regarding `CC(C)(C)c1cc(C(=O)O)c(CN2CCCCC2)o1`, the “activity, negative = inhibition” value is -27.2% (inactive).
Consider `FC(F)(F)c1ccccc1-c1nc(NCc2cccs2)c2ccccc2n1`, for which the AC50 was 7.94 µM (active).
On the same count and under the same terms, to `C[N+](C)(C)CCO` belongs “inactive”.
`CN(Cc1cccc2ccccc12)Cc1cccc2ccccc12`: the AC50 was 1.58 µM (active).
Regarding `CCOc1cc(CNCCO)c(Cl)cc1OCC(=O)NCCc1ccccc1`, the AC50 is 4.47 µM (active).
Consider `CN1CCN(c2ncncc2-c2ccccc2C(F)(F)F)CC1`, for which the AC50 was 15.8 µM (active).
As for `CN(Cc1ccco1)c1ncncc1-c1cccnc1`, the AC50 is 10 µM (active).
Same read-out and setting: the figure for `O=S(=O)(CC(O)COc1ccccc1Cl)c1ccccc1` (stereo not drawn) is 7.08 µM (active); for `O=C(Nc1ccccc1)c1ccccc1CC[N+](=O)[O-]` it is 17.8 µM (active).
For `COc1ccc(NC(=O)N2CC3(CCN(C(=O)c4ccc(OC)cc4)CC3)C2)cc1`, the “activity, negative = inhibition” value was 5.03% (inactive).
On the same count and under the same terms, to `N=C(N)SCCN` belongs -22.8% (inactive).
For the molecule `Cc1nc(Oc2ccc(Cl)cc2)c2oc3ccccc3c2n1`, the AC50 is 2 µM (active).
For `CCCn1nc2cc(C(=O)NCCCCc3ccccc3)ccc2c1OCC`, the AC50 is 6.31 µM (active).
For the molecule `COCCn1c(Cc2ccccc2)nnc1SCc1nc2ccccc2c(=O)[nH]1`, the “activity, negative = inhibition” value was 56% (inactive).
With `CCC(CC)C(=O)c1c[nH]c(C(=O)NCCCN2CCOCC2)c1`, the “activity, negative = inhibition” value is 17.8% (inactive).
The same measure, in the same setting: to `CCN(CC)CCOC(=O)C1(c2ccc([N+](=O)[O-])cc2)CCCC1` belongs -32.9% (inactive).
On to `CCOC(=O)C1CCN(C(=O)c2ccccc2NC(C)=O)CC1`, for which the “activity, negative = inhibition” value is -27.7% (inactive).
